Structures are written as SMILES. This is part of a sample that, as a whole, favours compounds with a hit. Of some 79,000 tested, about 15% had one in any assay. A number with no mark means an inactive call. The source made the active and inactive calls. Rule as the data show it: active = growth inhibition above about 70%; inactive = the rest.

The nature of test [1]: NCI Yeast Anticancer Drug Screen. Data for the rad50 strain (AID 155).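 Also: 0% = growth of vehicle-only cultures of the same strain.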 The settings on record: S. cerevisiae rad50 strain growth inhibition, active compounds read high. An outline of the steps: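 Growth of the mutant yeast was measured after compound exposure and referenced to vehicle-treated cultures.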
The nature of test [2]: NCI Yeast Anticancer Drug Screen. Data for the mec2-1 strain (AID 157). The settings on record: S. cerevisiae mec2-1 strain, active compounds read high. The method in brief:
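Using mec2-1 yeast: add compound, measure growth, express inhibition versus vehicle-treated cultures.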

Test [3] in a line: NCI Yeast Anticancer Drug Screen. Data for the sgs1 mgt1 strain (AID 161).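 Also: 0% = growth of cultures given vehicle only.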 The conditions noted are these: S. cerevisiae sgs1 mgt1 strain, active compounds read high. The method in brief:
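This yeast growth screen uses a strain with defined DNA-repair lesions; compound-treated growth is compared with vehicle-treated growth.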

Test [4] in a line: NCI Yeast Anticancer Drug Screen. Data for the cln2 rad14 strain (AID 165).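 Also: 0% = growth equal to vehicle treated cultures.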 The conditions noted are these: S. cerevisiae cln2 rad14 strain, active compounds read high. An outline of the steps:
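Yeast strain cln2 rad14, bearing defects in cell cycle control and DNA repair, serves as the test system; values reflect growth inhibition compared with vehicle.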

Test [5] is described as follows: NCI Yeast Anticancer Drug Screen. Data for the bub3 strain (AID 167). The settings on record: S. cerevisiae bub3 mutant strain, active compounds read high. An outline of the steps: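 Whole-cell yeast assay. The mutant strain was incubated with compounds, and growth inhibition was determined by comparison with vehicle-treated cells.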
Test [6] is described as follows: NCI Yeast Anticancer Drug Screen. Data for the mlh1 rad18 strain (AID 175). The settings on record: S. cerevisiae mlh1 rad18 strain growth inhibition, active compounds read high. The method in brief:
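Steps: expose repair-defective yeast to compound; measure growth; express inhibition against vehicle-treated controls.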

Where [7] appears, read: at 5.0 µM (retest, dose inferred, filed as 0.5).
[8] abbreviates: at 50.0 µM (retest, dose inferred, filed as 5.0).

In the case of `OC(c1ccc(Cl)cc1)c1ccc(Cl)cc1`, the growth inhibition in test [1] (setting [7]) is -7%; in test [1] (setting [8]), 100% (active); in test [1] (at 50.0 µM), 79% (active); in test [2] (setting [7]), -11%; in test [2] (setting [8]) it was 100% (active); in test [2] (at 50.0 µM) it was 98.2% (active). The growth inhibition is -7% in test [3] (setting [7]); 100% (active) in test [3] (setting [8]); 75.2% (active) in test [3] (at 50.0 µM); -17% in test [4] (setting [7]); 100% (active) in test [4] (setting [8]); 85.3% (active) in test [4] (at 50.0 µM). Also, the growth inhibition in test [5] (setting [7]) was -11%; in test [5] (setting [8]) it was 100% (active); in test [5] (at 50.0 µM), 98.8% (active); in test [6] (setting [7]), -6%; in test [6] (setting [8]), 99% (active); in test [6] (at 50.0 µM) it was 85.2% (active).

As for `NC(CCCCCC(N)C(=O)O)C(=O)O` (stereo not given), the growth inhibition in test [1] (setting [7]) was -165%; in test [1] (setting [8]) it was -146%; in test [1] (at 50.0 µM) it was 15.1%; in test [2] (setting [7]), -50%; in test [2] (setting [8]), -54%; in test [2] (at 50.0 µM), 9.1%. Also, the growth inhibition in test [3] (setting [7]) was -66%; in test [3] (setting [8]) it was -66%; in test [3] (at 50.0 µM), 14.9%; in test [4] (setting [7]), -60%; in test [4] (setting [8]), -83%; in test [4] (at 50.0 µM), 76.8% (active). In addition, the growth inhibition in test [5] (setting [7]) is -67%; in test [5] (setting [8]) it was -71%; in test [5] (at 50.0 µM), 18.8%; in test [6] (setting [7]), -241%; in test [6] (setting [8]) it was -121%; in test [6] (at 50.0 µM), 3.05%.

For the molecule `CCC(=C(c1ccc(OCCN(C)C)cc1)c1cccc(O)c1)c1ccccc1` (mixture of isomers), the growth inhibition is 34% in test [1] (setting [7]); 97% (active) in test [1] (setting [8]); 86% (active) in test [1] (at 50.0 µM); 10% in test [2] (setting [7]); 99% (active) in test [2] (setting [8]); 62% in test [2] (at 50.0 µM). Moreover, the growth inhibition in test [3] (setting [7]) was 44%; in test [3] (setting [8]), 98% (active); in test [3] (at 50.0 µM), 96.5% (active); in test [4] (setting [7]), 34%; in test [4] (setting [8]), 97% (active); in test [4] (at 50.0 µM), 76.9% (active). Also, the growth inhibition in test [5] (setting [7]) was 23%; in test [5] (setting [8]), 99% (active); in test [5] (at 50.0 µM) it was 76.5% (active); in test [6] (setting [7]), 64%; in test [6] (setting [8]), 98% (active); in test [6] (at 50.0 µM), 94% (active).

`S=C(Nc1ccc2cn[nH]c2c1)Nc1ccc2cn[nH]c2c1`: the growth inhibition was 7% in test [1] (setting [7]); 46% in test [1] (setting [8]); 79.1% (active) in test [1] (at 50.0 µM); 16% in test [2] (setting [7]); 0% in test [2] (setting [8]); -12.9% in test [2] (at 50.0 µM). In addition, the growth inhibition in test [3] (setting [7]) was -5%; in test [3] (setting [8]) it was 5%; in test [3] (at 50.0 µM), 30.9%; in test [4] (setting [7]), -25%; in test [4] (setting [8]) it was 2%; in test [4] (at 50.0 µM) it was -1.15%. Further, the growth inhibition in test [5] (setting [7]) is 7%; in test [5] (setting [8]), 1%; in test [5] (at 50.0 µM), 40%; in test [6] (setting [7]), 2%; in test [6] (setting [8]) it was 17%; in test [6] (at 50.0 µM) it was 41.9%.

On to `c1ccc(CSc2nnc(SCc3ccccc3)c3[nH]cnc23)cc1`, for which the growth inhibition in test [1] (setting [7]) was -3%; in test [1] (setting [8]) it was 33%; in test [1] (at 50.0 µM) it was 61.4%; in test [2] (setting [7]), -7%; in test [2] (setting [8]), 38%; in test [2] (at 50.0 µM) it was 46.9%. The growth inhibition is -1% in test [3] (setting [7]); 45% in test [3] (setting [8]); 46.1% in test [3] (at 50.0 µM); -4% in test [4] (setting [7]); 23% in test [4] (setting [8]); 56% in test [4] (at 50.0 µM). The growth inhibition is -3% in test [5] (setting [7]); 45% in test [5] (setting [8]); 50.1% in test [5] (at 50.0 µM); -6% in test [6] (setting [7]); 34% in test [6] (setting [8]); 11.9% in test [6] (at 50.0 µM).

In the case of `[Pt].c1ccc([PH+](CC[PH+](CC[PH+](c2ccccc2)c2ccccc2)CC[PH+](c2ccccc2)c2ccccc2)c2ccccc2)cc1`, the growth inhibition was 54% in test [1] (setting [7]); 96% (active) in test [1] (setting [8]); 89.8% (active) in test [1] (at 50.0 µM); 97% (active) in test [2] (setting [7]); 98% (active) in test [2] (setting [8]); 90.7% (active) in test [2] (at 50.0 µM). Besides, the growth inhibition is 28% in test [3] (setting [7]); 97% (active) in test [3] (setting [8]); 91.7% (active) in test [3] (at 50.0 µM); 27% in test [4] (setting [7]); 97% (active) in test [4] (setting [8]); 89.3% (active) in test [4] (at 50.0 µM). The growth inhibition in test [5] (setting [7]) is 93% (active); in test [5] (setting [8]), 97% (active); in test [5] (at 50.0 µM), 89.8% (active); in test [6] (setting [7]), 68%; in test [6] (setting [8]) it was 97% (active); in test [6] (at 50.0 µM), 88.7% (active).

Consider `C/C(=N/NC(=S)N1CCCCC1)c1cccc(/C(C)=N\NC(=S)N2CCCCC2)n1`, for which the growth inhibition is -13% in test [1] (setting [7]); 93% (active) in test [1] (setting [8]); 74.2% (active) in test [1] (at 50.0 µM); -1% in test [2] (setting [7]); 95% (active) in test [2] (setting [8]); 88% (active) in test [2] (at 50.0 µM). In addition, the growth inhibition in test [3] (setting [7]) was 6%; in test [3] (setting [8]), 96% (active); in test [3] (at 50.0 µM) it was 74.7% (active); in test [4] (setting [7]), -10%; in test [4] (setting [8]), 94% (active); in test [4] (at 50.0 µM) it was 87.3% (active). Also, the growth inhibition in test [5] (setting [7]) was 8%; in test [5] (setting [8]), 94% (active); in test [5] (at 50.0 µM), 90% (active); in test [6] (setting [7]) it was -3%; in test [6] (setting [8]) it was 95% (active); in test [6] (at 50.0 µM), 88.2% (active).

With `CNC(=O)OCc1c(COC(=O)NC)c(-c2ccc(OC)cc2)n2c1CCC2`, the growth inhibition was 28% in test [1] (setting [7]); 33% in test [1] (setting [8]); 28.4% in test [1] (at 50.0 µM); 19% in test [2] (setting [7]); 21% in test [2] (setting [8]); 74.9% (active) in test [2] (at 50.0 µM). Further, the growth inhibition was 44% in test [3] (setting [7]); 68% in test [3] (setting [8]); 70.9% (active) in test [3] (at 50.0 µM); 38% in test [4] (setting [7]); 43% in test [4] (setting [8]); 73.7% (active) in test [4] (at 50.0 µM). Moreover, the growth inhibition is 50% in test [5] (setting [7]); 46% in test [5] (setting [8]); 48.4% in test [5] (at 50.0 µM); 23% in test [6] (setting [7]); 32% in test [6] (setting [8]); 92.6% (active) in test [6] (at 50.0 µM).

Take `COc1cccc2c1C(=O)c1c(O)c3c(c(O)c1C2=O)CC(O)(C(C)=O)CC3OC1OC(COC(C)=O)C(OC(C)=O)C(OC(C)=O)C1OC(C)=O` (stereo not given): the growth inhibition was 5% in test [1] (setting [7]); 58% in test [1] (setting [8]); 95.5% (active) in test [1] (at 50.0 µM); 49% in test [2] (setting [7]); 30% in test [2] (setting [8]); 97.5% (active) in test [2] (at 50.0 µM). Moreover, the growth inhibition in test [3] (setting [7]) was 3%; in test [3] (setting [8]), 33%; in test [3] (at 50.0 µM) it was 97.8% (active); in test [4] (setting [7]), 5%; in test [4] (setting [8]), 8%; in test [4] (at 50.0 µM) it was 97.2% (active). Further, the growth inhibition in test [5] (setting [7]) is 2%; in test [5] (setting [8]), 83% (active); in test [5] (at 50.0 µM), 98.9% (active); in test [6] (setting [7]), 3%; in test [6] (setting [8]), 59%; in test [6] (at 50.0 µM), 98% (active).

With `CCOC(=O)C(=O)NNc1ccccc1`, the growth inhibition was 22% in test [1] (setting [7]); 89% (active) in test [1] (setting [8]); 97.8% (active) in test [1] (at 50.0 µM); 3% in test [2] (setting [7]); 82% (active) in test [2] (setting [8]); 94.8% (active) in test [2] (at 50.0 µM). In addition, the growth inhibition in test [3] (setting [7]) was 13%; in test [3] (setting [8]) it was 61%; in test [3] (at 50.0 µM), 98.7% (active); in test [4] (setting [7]), -1%; in test [4] (setting [8]) it was 57%; in test [4] (at 50.0 µM), 92.7% (active). In addition, the growth inhibition is 17% in test [5] (setting [7]); 96% (active) in test [5] (setting [8]); 97.5% (active) in test [5] (at 50.0 µM); 31% in test [6] (setting [7]); 95% (active) in test [6] (setting [8]); 98.9% (active) in test [6] (at 50.0 µM).

The values are drawn from PubChem BioAssay (NCI).
